This is a sample that favours compounds with a hit; in the whole collection about 3.1% have one here.
Nrf2 block = inhibitors of Nrf2 signaling; AID 504444; actives 2.1% (n = 360,000); Potency, µM (doses to about 46 µM), usual class: inhibitors; A549 ARE-Fluc reporter, luciferase luminescence, 18-24 h; also: nearly all actives have a fitted effect of over 60% in size
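In this cell-based qHTS, ARE-driven firefly luciferase in A549 cells reports Nrf2 activity; the luminescent signal after BugLite lysis is the measured value, with a prior CellTiter-Fluor read for cell health.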
A549 tox-1 = kills or reduces viability of A549 cells in Nrf2 counter-screen; actives 0.16% (n = 390,000); Potency, µM (series often up to 46 µM), most hits filed as inhibitors; AID 504648; A549 ARE-Fluc cells, CellTiter-Fluor viability, 18-24 h
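A549 ARE_Fluc cells in 5% FBS OPTI-MEM were exposed to compounds in concentration-response for 18-24 h at 37 deg C. Viability was read by CellTiter-Fluor fluorescence (Ex 405/Em 525) after 30 min, before the luciferase read.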
Mito fusion act = mitochondrial division inhibition or fusion activation. S. cerevisiae fusion-defective mutant growth rescue, CellTiterGlo 48 h. Potency, µM (series often up to 46.1 µM), actives largely listed as activators. actives 0.23% (n = 320,000); also: nearly all actives have a fitted effect of over 45% in size
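Yeast fusion mutant, YPEG (non-fermentable carbon), compound, 48 h at 37C non-permissive; CellTiterGlo added, 10 min RT, luminescence read. Rescued growth = division inhibition.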
mIDH1 inhibitor = human IDH1 R132H inhibition. Potency, µM (doses to about 76.6 µM), most hits filed as inhibitors. IDH1-R132H enzyme, NADPH consumption, diaphorase/resazurin fluorescence. AID 602179. O75874. actives 0.093% (n = 390,000); also: nearly all actives have a fitted effect of over 65% in size
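IDH1-R132H (0.5 ug/mL dispensed) in pH 7.5 Tris buffer was preincubated 30 min with compound, then given a substrate mix of 0.016 mM NADPH and 2 mM alpha-KG for 80 min at room temperature; remaining NADPH was read by diaphorase/resazurin fluorescence.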
TrxR1 substrate = is turned over as a substrate by rat TrxR1 | purified TrxR1 substrate turnover, NADPH consumption readout | AID 588456 | O89049 | actives 0.01% (n = 390,000) | Potency, µM (highest dose often 114 µM); also: nearly all actives have a fitted effect of over 50% in size
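Rat TrxR1, dispensed at 90 nM, was prereduced with 400 uM NADPH (final) for 5 min at ~22 deg C, then incubated with compound 15 min before 400 uM selenite. A first-read NADPH fluorescence drop versus no-compound background flagged substrates.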
rTrxR1 inhibitor = inhibitors of rat thioredoxin reductase 1. O89049. recombinant rTrxR1, NADPH fluorescence consumption, selenite substrate. Potency, µM (titrated, usually from 114 µM), most hits filed as inhibitors. actives 1% (n = 390,000). AID 588453; also: nearly all actives have a fitted effect of over 65% in size
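Rat TrxR1 (90 nM in the dispensed reagent) was pre-reduced with 400 uM NADPH for 5 min at room temperature, then incubated with compound for 15 min. After 400 uM selenite was added, NADPH fluorescence (Ex 340/Em 450 nm) was followed for 8 min.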
FLuc counter 3 = counter-screen for Nrf2 inhibitors: firefly luciferase enzyme inhibition; shares compounds with Nrf2 block; purified firefly luciferase, luminescence inhibition; Potency, µM (titrated, usually from 57.5 µM), actives largely listed as inhibitors; actives 4% (n = 1,400); also: nearly all actives have a fitted effect of over 65% in size
Target sequence (P08659 whole entry, looked up): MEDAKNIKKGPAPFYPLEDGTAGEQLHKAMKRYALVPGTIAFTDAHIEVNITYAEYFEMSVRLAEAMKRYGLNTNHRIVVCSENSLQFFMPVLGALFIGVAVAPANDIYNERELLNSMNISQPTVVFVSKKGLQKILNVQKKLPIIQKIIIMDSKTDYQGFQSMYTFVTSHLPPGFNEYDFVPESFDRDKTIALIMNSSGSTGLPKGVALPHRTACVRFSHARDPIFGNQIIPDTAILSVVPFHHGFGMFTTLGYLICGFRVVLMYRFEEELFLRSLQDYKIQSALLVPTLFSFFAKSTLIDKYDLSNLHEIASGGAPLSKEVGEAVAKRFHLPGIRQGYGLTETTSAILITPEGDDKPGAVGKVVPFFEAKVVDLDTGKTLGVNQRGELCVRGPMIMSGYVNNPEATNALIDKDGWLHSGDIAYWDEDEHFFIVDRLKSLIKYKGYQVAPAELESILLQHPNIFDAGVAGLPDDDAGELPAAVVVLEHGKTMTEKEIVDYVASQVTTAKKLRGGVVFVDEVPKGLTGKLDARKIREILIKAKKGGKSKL
A549 tox-2 = toxic to A549 ARE-Fluc cells in Nrf2 counterscreen; shares compounds with Nrf2 block; A549 ARE-Fluc cells, cytotoxicity counterscreen; AID 720523; Potency, µM (top dose mostly 46.1 µM), most hits filed as inhibitors; actives 2% (n = 1,400);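 also: cells exposed to compounds for 18 to 24 hours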
Nrf2 ARE inh = reduces Nrf2 ARE reporter signal in A549 cells | shares compounds with Nrf2 block | A549 ARE-firefly luciferase reporter, luminescence | Potency, µM (highest dose often 46.1 µM), usual class: inhibitors | actives 74% (n = 1,400) | AID 720524; also: nearly all actives have a fitted effect of over 65% in size
Hits are given with their value; – = inactive; ? = inconclusive; · = no result shown; [ ] = another dose, or the depositor's remark. Calls follow the shape of the dose curve; as a rule, active = well fitted curve in the direction sought with a large enough effect; inconclusive = small, poorly fitted or top-dose-only effect, or another doubt; inactive = no such curve, though single readings can be large; an effect the other way counts as inactive or inconclusive.

SMILES | Nrf2 block | A549 tox-1 | Mito fusion act | mIDH1 inhibitor | TrxR1 substrate | rTrxR1 inhibitor | FLuc counter 3 | A549 tox-2 | Nrf2 ARE inh
Cc1cccc(NC(=O)Cn2cc(C(=O)C3CCCCC3)c3ccccc32)c1C | 5.8µM | – | · | – | – | – | – | – | 5.8µM
CC(C)N(C(=O)[C@H]1C[C@H](CC(=O)NCCCN(C)C)C(=O)N2CCc3c([nH]c4cc(CCC(=O)N(C)C)ccc34)[C@]12C)C(C)C | – | – | · | – | – | – | · | · | ·
Nc1cc(S(=O)(=O)Nc2ccccc2Cl)ccc1N1CCCCC1 | 7.3µM | – | · | – | – | – | 9.5µM | – | 15µM
O=[N+]([O-])c1ccc(/C=C2\C=Cc3ccccc32)cc1 | · | · | · | · | – | – | · | · | ·
CC(=NNC(=O)c1ccncc1)c1ccc2ccccc2c1O | 2.59µM | ? | · | – | – | –[11.4 µM] | – | – | 4.11µM
Fc1ccc2c(c1)C1C=CCC1C(c1cc3c(cc1Br)OCO3)N2 (stereo unspecified) | ? | ? | – | – | – | – | · | · | ·
O=C1C[C@H]2C=CCc3cccc(c32)CN1Cc1cccc(F)c1 | · | · | · | · | – | – | · | · | ·
COc1cccc(/C=C/C(=O)OCC(=O)NCCNC(=O)COC(=O)/C=C/c2cccc(OC)c2)c1 | – | – | – | – | – | – | · | · | ·
c1ccc(CNc2ncnc3ccccc23)cc1 | 4.6µM | – | – | – | – | – | – | – | 6.5µM
CCN(c1ccccc1)S(=O)(=O)c1ccc(NC(=O)c2cc(=O)c3c(C)cc(C)cc3o2)cc1 | – | – | · | – | – | – | · | · | ·
COc1ccc(-c2csc(NC(=O)C3CCN(c4ncnc5sc(C)c(C)c45)CC3)n2)cc1OC | 4.1µM | – | – | – | – | – | – | – | 6.5µM
Cc1c(C2(c3cc(C(C)C)c(O)c(Br)c3C)OS(=O)(=O)c3ccccc32)cc(C(C)C)c(O)c1Br | · | · | · | · | – | – | · | · | ·
O=C(/C=C/c1ccccc1)NC(=S)Nc1ccc(CN2CCOCC2)cc1 | – | – | – | – | – | – | · | · | ·
Cc1cc(C)cc(NC(=O)C(C)N2Cc3ccccc3C2=O)c1 (stereo unspecified) | – | – | · | – | – | – | · | · | ·
Cc1ccc2nc(-c3ccc(O)c(O)c3)cn2c1 | ? | – | – | – | – | – | · | · | ·
COc1ccc(NC(=O)CSc2nc3c(c(=O)[nH]2)CN(Cc2ccccc2)CC3)cc1Cl | ? | – | · | – | – | – | · | · | ·
O=C1c2ccc(Oc3ccc([N+](=O)[O-])cc3)cc2C(=O)N1CCCO | 4.1µM | – | – | – | – | – | – | – | ?
CN(C)c1ccc(-c2n(C)c3ccccc3[n+]2C)cc1 | 0.29µM | – | – | – | – | – | – | – | ?
Cc1cc(C[n+]2ccccc2)c2nsnc2c1 | ? | – | – | – | – | – | – | – | 2.6µM
COc1ccc(C(=O)NCc2ccc3c(c2)CCN3C(C)=O)cc1OC | · | – | · | – | – | – | · | · | ·
O=C(NNC(=O)c1cccc(S(=O)(=O)N2CCc3ccccc32)c1)c1ccccc1 | 8.2µM | – | – | – | – | – | – | – | 5.17µM
CSC1SCC2C(=O)N(C)C(C(C)C)C(=O)OCC(NC(=O)c3cnc4ccccc4n3)C(=O)NC(C)C(=O)N(C)C1C(=O)N(C)C(C(C)C)C(=O)OCC(NC(=O)c1cnc3ccccc3n1)C(=O)NC(C)C(=O)N2C (stereo unspecified) | 0.0065µM | ? | · | – | – | ? | ? | 10µM | 6.5µM
CN1/C(=C/c2cccc[n+]2C)Sc2ccccc21 | 0.82µM | 11.6µM | – | – | – | – | – | ? | 2.06µM
COc1cc(C=NO)nc(-c2ccccn2)c1 | 1.2µM | – | · | – | – | – | – | – | 2.6µM
O=C1Cc2c([nH]c3ccc([N+](=O)[O-])cc23)-c2ccccc2N1 | 2.3µM | ? | · | – | – | –[11.4 µM] | – | ? | 2.3µM
SMILES | Nrf2 block | A549 tox-1 | Mito fusion act | mIDH1 inhibitor | TrxR1 substrate | rTrxR1 inhibitor | FLuc counter 3 | A549 tox-2 | Nrf2 ARE inh
COC(=O)CNC(=O)Cn1ccc2ccccc2c1=O | – | – | – | – | – | – | · | · | ·
COc1cc(C2CC(=O)c3c([nH]c(C(=O)OCC4CCCCC4)c3C)C2)cc(OC)c1OC (stereo unspecified) | 2.3µM | – | · | – | – | – | – | – | 4.6µM
Cc1ccc(C(=O)c2ccc(C)cc2)cc1 | – | – | – | – | – | – | · | · | ·
CC(C)CC(=NNC(=O)c1ccncc1)c1cc(Cl)ccc1O | 6.5µM | ? | · | – | – | – | – | – | 6.5µM
Cc1ccc(C(=O)NCc2cccc(C(F)(F)F)c2)cc1S(=O)(=O)N1CCCCC1 | 3.7µM | – | – | – | – | – | – | – | ?
COC(=O)c1c(C)oc2ccc(N(C(=O)c3ccncc3)S(=O)(=O)c3c(C)cc(C)cc3C)cc12 | 4.11µM | – | · | – | – | – | – | – | 5.8µM
O=S(=O)(c1ccccc1)N1CCC(O)(CSc2ccc(F)cc2)CC1 | 4.1µM | ? | – | – | – | – | – | – | 6.5µM
COc1ccc(NC(=O)COc2ccc(N(C)S(=O)(=O)c3ccc(Cl)cc3)cc2)cc1OC | 9.2µM | – | – | – | – | – | – | – | 6.5µM
Cc1ccc(Cl)cc1N1CCN(S(=O)(=O)c2cn(C)c(C)n2)CC1 | · | – | · | – | – | – | · | · | ·
c1ccc2c(CCc3c[nH]c4ccccc34)ccnc2c1 | · | · | · | · | – | ? | · | · | ·
C1=C/C(=C2/C=Cc3ccccc32)c2ccccc2N1 | · | · | · | · | – | – | – | ? | 6.5µM
Cc1ccc(C(=O)OCC(=O)NC(=O)c2cccn2C)cc1 | 1.3µM | – | – | – | – | – | – | – | 1.6µM
O=C(Nc1ccccc1)c1ccc(Cl)c(S(=O)(=O)Nc2ccccc2)c1 | ? | – | · | – | –[11.4 µM] | – | · | · | ·
Cc1ccc(C(=O)Nc2ccc(CC(=O)O)cc2)o1 | ? | – | – | – | – | – | · | · | ·
CCn1c(SCC(=O)NCc2ccco2)nnc1-c1ccc(N(C)C)cc1 | · | · | · | · | – | – | · | · | ·

Source: PubChem (National Center for Advancing Translational Sciences (NCATS))
